The values that follow come from PubChem BioAssay.

Where “and” joins values, the source holds several entries; their conditions need not be identical. Identical values can stand only once. Results filed as inconclusive are left out. For some assays here: Entries with a potency or affinity are not part of this list. Calls of active or inactive are those of the source. Rule as the data show it, unless noted: active = parasite load remaining mostly below about 12% (no sharp cut-off); inactive = mostly above about 10%.

Assay [1] is described as follows: polyglutamine-triggered caspase-3 activation inhibitors, cell-based (AID 1583). Conditions: polyglutamine-induced caspase-3 activation, cell assay; stronger effect = higher value;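 tested at 10 µM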.
Assay [2] can be described thus: suppressors of polyQ aggregation in yeast, 75Q-TubU reporter (AID 1593). The conditions noted are these: Yeast 75Q polyglutamine aggregation reporter.
Assay [3] can be described thus: rescue of polyQ-huntingtin neuronal dysfunction in worms, whole organism, C. elegans mechanosensory neurons, N-terminal huntingtin (AID 1599). Conditions: touch response, stronger effect = higher value.
Assay [4] is described as follows: inhibitors of mitochondrial cytochrome c release, biochemical, purified mitochondria (AID 1603).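 Also: mouse liver mitochondria challenged with calcium chloride; signal normalized to the plate average as 100%.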 The conditions noted are these: stronger effect = lower value.
Assay [5] is described as follows: inhibitors of polyQ protein aggregation (AID 1604). Conditions: polyglutamine-induced protein aggregation inhibition assay; stronger effect = higher value; tested at 2.5 µM.
Assay [6] is described as follows: protection against mutant huntingtin cytotoxicity, PC12 cells, LDH release (AID 1610). The conditions noted are these: PC12 mutant huntingtin toxicity, final LDH at 4 uM, stronger effect = lower value. Background: LDH in the medium is a marker of cell lysis.
Assay [7] in a line: enhancers of glutamate uptake in motor neurons, MN-1 cell line (AID 1612).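 Also: tested at 1 µM final; 0% = mean of DMSO vehicle wells on each plate; positive means more glutamate uptake than control and negative means less.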 The conditions noted are these: MN-1 motor neuron cells, stronger effect = higher value.
Assay [8] is described as follows: reducers of polyQ inclusions in PC12 cells, cell-based, NGF-treated PC12, GFPQ80 (AID 1614).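 Also: lower means fewer inclusions and 0 means no inclusions at all.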 The conditions noted are these: PC12 NGF-treated GFP-polyQ80 inclusion reduction.
Assay [9] in a line: suppressors of polyglutamine aggregation in yeast, 75Q-TubH (AID 1616). Conditions: S. cerevisiae 75Q-TubH polyglutamine aggregation suppression; stronger effect = higher value.
The nature of assay [10]: liver-stage malaria parasite growth inhibition, primary screen, cell-based, HepG2, luciferase luminescence, HepG2 viability (AID 624349).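 Also: 100% = mean of DMSO negative control wells on the same plate.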 The conditions noted are these: P. berghei liver stage in HepG2, luciferase luminescence, concentration not given here; parasite load remaining: stronger effect = lower value; viability: measured here: HepG2 viability without parasites.
Assay [11] is described as follows: differential killing of epithelial or mesenchymal cells, primary screen, imaging, PC-3E GFP, TEM4-18 mCherry, co-culture (AID 1345086;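 active = compounds killing one labelled cell type while sparing the other, by normalised counts and ratio limits, not self-fluorescent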;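 as to all read-outs here: cells exposed to compound for 72 h before imaging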;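 as to red/green cell ratio (normalised): normalised mesenchymal count divided by normalised epithelial count so high means epithelial killing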). Conditions: imaging cell counts, at 1 µM; for red/green cell ratio (normalised): actives lie on both sides, counts scaled to control wells, 1 = unselective.
The nature of assay [12]: sensitizers of A549 cells to miR-34 induction, primary screen, imaging, A549 dox-inducible miR-34, nuclei and caspase counts (AID 1347080;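 active = compounds whose cell count with miR-34 switched on is under 0.7 times the count with it off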). The conditions noted are these: A549 miR-34 inducible, Hoechst nuclei count, 48 h.
A short description of assay [13]: protection of motor neurons from glutamate death, cell-based, TUNEL DNA degradation staining, MNGlu (AID 1594; call rule not given here). The conditions noted are these: glutamate-induced death, at 1 µM, stronger effect = higher value.
Assay [14] has as its target NAD(+) hydrolase SARM1 (Homo sapiens) (UniProt Q6SZW1). Briefly: SARM1 TIR NADase inhibitors, cell lysate, NAD-Glo luminescence (AID 1508614;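 active = compound whose remaining NAD level is above about 45 nM, limit read from the data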;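 also: higher remaining NAD means stronger inhibition of SARM1 NADase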). The conditions noted are these: SAM-TIR HEK293T lysate NADase, at 1 µM, stronger effect = higher value.
The target in assay [15] is Mitogen-activated protein kinase 7 (Homo sapiens) (UniProt Q13164). Briefly: ERK5 transactivation activators in reporter cells, primary screen, cell-based, HTS (AID 1508626;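 active = luciferase signal above three times the same-plate solvent-only control wells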;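 also: luciferase driven by Gal4-ERK5 fusion binding five Gal4 sites before minimal TATA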). The conditions noted are these: HeLa Gal4-ERK5 transactivation, 18 h, at 5 µM, stronger effect = higher value.
A short description of assay [16]: hESC survival regulators, cell-based (AID 493140; call rule not given here;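 also: cells exposed to compounds for four days before counting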). The conditions noted are these: human embryonic stem cell survival screen; stronger effect = higher value.
[17] abbreviates: measured here: epithelial PC-3E GFP cell survival.
Where [18] appears, read: measured here: mesenchymal TEM4-18 mCherry cell survival.
[19] abbreviates: stronger effect = lower value, cell number ratio, induced over uninduced.
Where [20] appears, read: measured here: relative caspase fold change +Dox/-Dox.
Setting [21] is: measured here: total cells with miR-34 induction, stronger effect = lower value.
[22] abbreviates: measured here: total cells without miR-34 induction.

Mitogen-activated protein kinase 7 (Homo sapiens), sequence (Q13164 whole entry, looked up, the tested form may be a part): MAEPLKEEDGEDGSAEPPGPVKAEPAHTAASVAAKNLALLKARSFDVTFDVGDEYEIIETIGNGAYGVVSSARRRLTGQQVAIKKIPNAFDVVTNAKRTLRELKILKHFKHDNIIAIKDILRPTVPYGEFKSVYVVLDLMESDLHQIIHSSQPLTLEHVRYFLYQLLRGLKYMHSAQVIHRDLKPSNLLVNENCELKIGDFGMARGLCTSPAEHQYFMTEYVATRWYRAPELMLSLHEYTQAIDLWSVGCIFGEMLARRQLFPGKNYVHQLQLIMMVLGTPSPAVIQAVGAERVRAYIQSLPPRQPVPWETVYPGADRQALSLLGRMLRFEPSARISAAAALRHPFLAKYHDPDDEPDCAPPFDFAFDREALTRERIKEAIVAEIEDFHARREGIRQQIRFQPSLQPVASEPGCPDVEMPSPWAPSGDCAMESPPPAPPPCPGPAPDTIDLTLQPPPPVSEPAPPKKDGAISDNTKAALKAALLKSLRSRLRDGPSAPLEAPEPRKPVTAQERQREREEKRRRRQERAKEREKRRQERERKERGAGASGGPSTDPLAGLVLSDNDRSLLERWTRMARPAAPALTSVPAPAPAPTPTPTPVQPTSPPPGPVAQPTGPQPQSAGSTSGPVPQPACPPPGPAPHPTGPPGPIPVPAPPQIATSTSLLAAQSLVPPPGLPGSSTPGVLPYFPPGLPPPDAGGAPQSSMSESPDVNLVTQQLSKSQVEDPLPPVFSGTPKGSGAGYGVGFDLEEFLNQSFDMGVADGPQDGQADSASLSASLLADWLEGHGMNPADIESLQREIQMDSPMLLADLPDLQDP
NAD(+) hydrolase SARM1 (Homo sapiens), sequence (Q6SZW1 whole entry, looked up, the tested form may be a part): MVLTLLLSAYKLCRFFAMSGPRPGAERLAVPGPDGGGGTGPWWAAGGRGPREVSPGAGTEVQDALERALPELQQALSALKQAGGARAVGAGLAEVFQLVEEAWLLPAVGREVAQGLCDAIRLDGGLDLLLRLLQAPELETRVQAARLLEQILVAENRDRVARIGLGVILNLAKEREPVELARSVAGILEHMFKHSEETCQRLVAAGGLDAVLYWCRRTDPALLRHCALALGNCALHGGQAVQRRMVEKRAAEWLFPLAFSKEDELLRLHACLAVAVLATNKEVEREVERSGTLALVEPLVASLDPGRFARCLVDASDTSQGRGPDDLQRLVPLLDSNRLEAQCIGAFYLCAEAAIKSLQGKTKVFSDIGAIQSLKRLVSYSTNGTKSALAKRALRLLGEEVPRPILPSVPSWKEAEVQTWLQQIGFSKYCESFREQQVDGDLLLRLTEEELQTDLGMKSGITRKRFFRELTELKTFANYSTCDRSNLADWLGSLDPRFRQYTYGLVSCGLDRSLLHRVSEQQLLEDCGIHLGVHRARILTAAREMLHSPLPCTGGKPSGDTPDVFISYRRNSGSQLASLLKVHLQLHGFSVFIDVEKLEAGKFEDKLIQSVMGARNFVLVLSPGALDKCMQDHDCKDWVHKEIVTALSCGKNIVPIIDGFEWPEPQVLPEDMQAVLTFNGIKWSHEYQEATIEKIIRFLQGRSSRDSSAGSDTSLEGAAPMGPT

The inhibition is the drop in the measured response relative to a control, in per cent. Broadly, the viability is a per cent measure of how many cells are alive, often set against a control. As to `CC(C)CC1C(=O)N2CCC[C@H]2C2(O)O[C@](NC(=O)C3C=C4c5cccc6[nH]c(Br)c(c56)C[C@H]4N(C)C3)(C(C)C)C(=O)N12` (some centres not stated), the inhibition in [1] stood at 2.51%. In [2], this molecule gave a score of 1.5. In assay [3], this molecule yielded a rescue above control of 6.29. Further, in assay [4], the cytochrome c release ratio came out at 4.55. This molecule also returned an inhibition of aggregation in assay [5] of 72.4%. In assay [6], this molecule gave a normalised LDH release of 0.995. In addition, the glutamate uptake change in assay [7] was -22%. In addition, in assay [8], the inclusion score was found to be 2.5. The aggregation suppression score in assay [9] came out at 1.46. The parasite load remaining in assay [10] is 49.3% (inactive) and 20% (inactive). In assay [10], the viability was 70.8% and 87%. Further, the red/green cell ratio (normalised) in assay [11] is 1.32 (inactive). Besides, the normalised cell number in assay [11] (setting [17]) was determined as 0.91; in assay [11] (setting [18]), 1.21. Further, the fold change in assay [12] (setting [19]) is 0.852 (inactive); in [12] (setting [20]), 1.96. Further, the cell count stood at 9430 in [12] (setting [21]) and 11100 in assay [12] (setting [22]).

Consider `CC(C)[C@@H]1CC[C@@H](C)C[C@H]1O`, for which, in assay [1], the inhibition was 18.8%. The score in assay [2] is 1.2. Further, the protection in assay [13] was 54% (active). The molecule further yielded a rescue above control in assay [3] of 5.72. Moreover, the cytochrome c release ratio in assay [4] was 0.66. Further, the inhibition of aggregation in assay [5] came to 80.3%. Moreover, the glutamate uptake change in assay [7] is 2.2%. This molecule returned an inclusion score in assay [8] of 1. For the same molecule, in assay [9], the aggregation suppression score turned out to be 1.36. The parasite load remaining in assay [10] was 176% (inactive) and 64.4% (inactive). Moreover, the viability in assay [10] is 87.7% and 95.6%. The red/green cell ratio (normalised) in [11] is 0.86 (inactive). Moreover, the normalised cell number came out at 0.91 in [11] (setting [17]) and 0.79 in assay [11] (setting [18]). In addition, the fold change is 0.95 (inactive) in assay [12] (setting [19]) and 2.52 in assay [12] (setting [20]). Also, the cell count in assay [12] (setting [21]) amounted to 12500; in assay [12] (setting [22]), 13100. In addition, the remaining NAD in assay [14] was 10 nM (inactive). In addition, in assay [15], the luciferase signal is 44 AU (inactive).

In the case of `CN[C@@H]1[C@H](OC2[C@H](O[C@H]3[C@H](O)[C@@H](O)[C@H](N=C(N)N)[C@@H](O)[C@@H]3N=C(N)N)O[C@@H](C)[C@]2(O)C=O)O[C@@H](CO)[C@H](O)[C@H]1O` (some centres not stated), in [1], the inhibition amounted to 11%. This molecule also had a score in [2] of 1.53. The rescue above control in assay [3] was 0.21. In assay [4], the cytochrome c release ratio came out at 1.12. For the same molecule, the inhibition of aggregation in [5] stood at 65.1%. Moreover, the normalised LDH release in [6] is 0.965. In addition, in [7], the glutamate uptake change was found to be 10.8%. In addition, the inclusion score in assay [8] worked out at 1.5. Also, the aggregation suppression score in [9] turned out to be 1.33. Further, the parasite load remaining in assay [10] is 83% (inactive) and 43.9% (inactive). The viability in [10] is 71.2% and 98.6%. The red/green cell ratio (normalised) in [11] is 1.2 (inactive). The normalised cell number was determined as 1.02 in assay [11] (setting [17]) and 1.22 in assay [11] (setting [18]). In addition, the fold change is 0.885 (inactive) in assay [12] (setting [19]) and 2.64 in assay [12] (setting [20]). Also, the cell count in [12] (setting [21]) amounted to 11600; in [12] (setting [22]) it was 13100.

With `C[C@H]1CC2C3CCC4=CC(=O)C=C[C@]4(C)[C@@]3(F)[C@@H](O)C[C@]2(C)[C@@]1(O)C(=O)COP(=O)(O)O` (some centres not stated), the red/green cell ratio (normalised) in assay [11] was 1.28 (inactive). Moreover, the normalised cell number in assay [11] (setting [17]) was 1.37; in assay [11] (setting [18]) it was 1.75. Moreover, the fold change is 0.873 (inactive) in assay [12] (setting [19]) and 1.02 in assay [12] (setting [20]). Also, the cell count was found to be 6310 in [12] (setting [21]) and 7220 in [12] (setting [22]). In addition, the luciferase signal in assay [15] is 92 AU (inactive).

`C#C[C@]1(O)CCC2C3CCC4=CC(=O)CC[C@@H]4C3CC[C@@]21C` (some centres not stated): the inhibition in assay [1] is -3.25%. In assay [2], the score came out at 0.94. Moreover, the rescue above control in [3] is 10.4. Moreover, the cytochrome c release ratio in assay [4] came to 1.47. This molecule also returned an inhibition of aggregation in assay [5] of 89.7%. Also, the glutamate uptake change in [7] was -5.05%. Further, the inclusion score in [8] was found to be 2. In assay [9], this molecule showed an aggregation suppression score of 0.524. In assay [10], the parasite load remaining is 118% (inactive) and 51.8% (inactive). The viability in assay [10] was 71.2% and 90%. In [11], the red/green cell ratio (normalised) is 0.86 (inactive). In addition, the normalised cell number amounted to 1.29 in [11] (setting [17]) and 1.11 in assay [11] (setting [18]). In addition, the fold change in assay [12] (setting [19]) is 0.914 (inactive); in assay [12] (setting [20]), 1.55. In addition, the cell count in assay [12] (setting [21]) is 10400; in [12] (setting [22]) it was 11300.

Turning to `COc1cc(/C=C/C(=O)N2CCC=CC2=O)cc(OC)c1OC`, the survival in assay [16] is 0.417 (inactive). Moreover, the parasite load remaining in assay [10] is -9.42% (inactive) and 36.9% (inactive). The viability in assay [10] is 36.5% and 76.3%. Also, in assay [11], the red/green cell ratio (normalised) was 1.8 (active). The normalised cell number amounted to 0.39 in assay [11] (setting [17]) and 0.7 in [11] (setting [18]). Also, the fold change was 0.965 (inactive) in assay [12] (setting [19]) and 1.26 in [12] (setting [20]). For the same molecule, the cell count is 3400 in [12] (setting [21]) and 3530 in assay [12] (setting [22]). Besides, the luciferase signal in [15] was 460 AU (active).
